Screens: PubChem BioAssay, University of Kansas High Throughput Screening Laboratory
Shown are actives, neighbours in structure and some others; about 3.5% of the full set was active somewhere.
Pf apPOL inh – Pf-apPOL inhibitors, biochemical, fluorescence. Plasmodium falciparum apicoplast DNA polymerase (apPOL). Recombinant Pf-apPOL, molecular beacon fluorescence, 1.5 h. inhibition, % at 10 µM. 210,000 tested, 0.25% active. AID 1794808, 2022
mHTT-CaM PPI inh – mutant huntingtin-calmodulin interaction inhibitors – biochemical, AlphaScreen, primary screen. P42858. AlphaScreen His-mHTT/GST-CaM binding, luminescence. inhibition, % at 15 µM. 190,000 tested, 3.6% active;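 also: 0% = both proteins with DMSO and 100% = one protein alone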
Numbers without * were called inactive; i = inactive; . = not tested or not shown; ! = not active in a repeat. Rule as the data show it: active = inhibition above about 50%; inactive = the rest.

SMILES	Pf apPOL inh	mHTT-CaM PPI inh
COc1ccc(-c2nnc(NC(=O)c3ccc(S(=O)(=O)N4CCCCC4)cc3)o2)cc1	74*	-1
COc1ccc(N2C(c3cc(OC)cc(OC)c3)=Cc3ccccc3C2CC(C)=O)cc1 (stereo unspecified)	-3	-28
CC(C)n1cc2cc(C(=O)N3CCN(Cc4ccccc4F)CC3)sc2c1	3	60*
CC(C)CC1C(=O)N(Cc2cn(Cc3ccco3)nn2)CCS(=O)(=O)N1Cc1ccc(-c2cccc(CO)c2)cc1 (stereo unspecified)	10	59*
CC(C)(C)Cc1nnc(NC(=O)c2cccs2)s1	0	-8
O=C(c1cn2ccnc(-c3ccc(F)cc3)c2n1)N1CCCCCC1	0	-1
Cc1ccc(C(=O)Nc2cccc(-c3nc4ncccc4o3)c2)cc1C	0	16
CCc1cc(C2CCCN2C(=O)NCc2cccc(OC)c2)on1 (stereo unspecified)	-6	-8
O=C1/C(=C/c2cccc([N+](=O)[O-])c2O)Sc2ccccc21	-4	15
Cc1cccc(C(=O)N2CCC(=O)N([C@H](COCc3ccccc3)Cc3ccccc3)CC2)c1	-6	65*!
CCN(CC)S(=O)(=O)c1cc(C(=O)Nc2ccc(F)cc2)ccc1Br	-1	1
O=C(NC1CCN(Cc2ccccc2)CC1)c1cccn2c(=O)c3cc(Cl)ccc3nc12	-2	13
CCN(CC)c1ccc(N=Nc2c(Cl)cc(C(F)(F)F)cc2Cl)cc1	-8	.
CCCNc1c(N)cc(C(F)(F)F)cc1[N+](=O)[O-]	-41	55*
Cc1cc(Cl)cc2c3c([nH]c12)CCC(NC(=O)C1CCCC1)C3 (stereo unspecified)	-4	49
NNc1ncnc2sc3c(c12)CCC3	-3	100*
C=CCn1c(=N)n(CC(=O)c2ccc(Cl)c(Cl)c2)c2ccccc21	-4	-46
Cn1c(N2CCC(C(=O)NCc3ccccc3)CC2)cc(=O)n(C)c1=O	2	27
COc1ccccc1/C=C/C=C1N=C(/C=C/c2ccccc2)OC/1=O	-4	21
O=C(COc1nsnc1N1CCCCC1)Nc1ccc(Br)cc1	-9	51*
Cc1ccc(C)n1-c1ccc2ncccc2c1	-1	67*
CC(=O)Nc1cc(S(=O)(=O)Nc2ccccc2)ccc1C	-4	-4
S=c1sc2c(Cl)ncnc2n1-c1ccccc1	.	83*
O=C(Cc1nc(-c2ccccn2)n[nH]1)Nc1cccc(F)c1	-13	99*
O=C(NCCc1ccncc1)C1CCCN(c2nnc3ccc(C(F)(F)F)cn23)C1 (stereo unspecified)	1	1
SMILES	Pf apPOL inh	mHTT-CaM PPI inh
O=C(c1ccc(SCc2cccnc2)c([N+](=O)[O-])c1)N1CCCC1	-7	4
COc1ccc(C2=NN(CN3C(=O)C(=O)c4ccccc43)C(c3ccccc3Cl)C2)cc1 (stereo unspecified)	5	76*
CC1=C(C)/C(=N/OC(=O)Nc2ccc(Cl)cc2)C=CC1=O	0	i
CC(=O)Nc1cccc(N=Cc2cc(Cc3ccccc3Cl)cc([N+](=O)[O-])c2O)c1	-3	98*
O=C(c1c[nH]c2ccccc12)N1CCC2(CC1)NC(=O)N(Cc1ccccc1Cl)C2=O	-7	98*
Cc1cccc(N2C(=O)C3C4C=CC(C4=C4C5CC6CC(C5)CC4C6)C3C2=O)c1 (stereo unspecified)	2	-3
O=C(Nc1ccccc1)c1nc[nH]c1C(=O)Nc1ccccc1	-8	-7
C=CCNC(=O)c1nnc(N2CCCC2)c2ccccc12	-24	8
CCn1cnnc1C1CCCCN1C(=O)CCc1c[nH]c2ccccc12 (stereo unspecified)	0	56*
O=C(Nc1cccc(F)c1)c1cc(S(=O)(=O)N2CCOCC2)c(Cl)cc1Cl	-25	0
CC(C)Cc1ccc(CN2C(C(C)C)C(=O)N(Cc3cn(CCC4OCCO4)nn3)CCS2(=O)=O)cc1 (stereo unspecified)	-8	8
COc1ccc(C(CCN2CCOCC2)c2c(OC)cc(OC)c3c(-c4ccccc4)cc(=O)oc23)cc1 (stereo unspecified)	-8	66*
COCc1nc(N2CCCCC2)c2c(C)nn(-c3ccccc3Cl)c2n1	-4	1
O=C1C(Nc2ccc(O)cc2)=CC(=NS(=O)(=O)c2cccs2)c2ccccc21	2	94*
CN(C)CCNC(=O)C1CCN(c2nc3ccc(-c4ccsc4)nc3s2)CC1	4	66*
O=C(NC1CCCCC1)c1cncc(-c2ccccc2F)c1	1	3
N=c1c(C(=O)NCCc2ccccc2)cc2c(=O)n3ccccc3nc2n1Cc1ccco1	-17	52*
O=C1NC2C=CC=CC2/C1=N\Nc1nc2ccccc2c(=O)n1-c1ccccc1 (stereo unspecified)	.	i
O=C(Nc1ncn[nH]1)c1ccccc1O	-11	99*!
COC(=O)[C@@H]1N2C(=O)[C@@H](NC(=O)C(C)Oc3ccccc3)[C@H]2SC1(C)C (stereo partly specified)	-7	66*
COC(=O)c1ccc(NC(=O)C(=O)NCC(O)c2ccc(C(F)(F)F)cc2)cc1 (stereo unspecified)	-9	-10
O=c1/c(=C/c2ccccc2F)sc2nc(-c3cccc(Cl)c3)nn12	-1	-2
O=C(NCc1ccco1)c1cnn2c3c(cnc12)CCCCCC3	-1	-1
COc1ccc(-n2nc3c(c2NC(=O)c2cccc(Br)c2)CSC3)cc1	100*	45
Cc1cccc(N=c2oc3c(C)ncc(CO)c3cc2C(=O)Nc2cccc(C(F)(F)F)c2)c1	-7	0
SMILES	Pf apPOL inh	mHTT-CaM PPI inh
O=[N+]([O-])c1ccc(-c2csc(CS(=O)(=O)Cc3cccc(C(F)(F)F)c3)n2)cc1	-17	.
CC(=O)Nc1c2c(nn1-c1cccc(Cl)c1)CSC2	-7	35
COc1ccc(-n2nc3c(c2NC(=O)/C=C/c2ccc4c(c2)OCO4)CS(=O)(=O)C3)cc1	-8	19
COC(=O)c1ccc(C(=O)N(CCn2cccn2)c2nc3c(C)cc(C)cc3s2)cc1	-4	100*
Cc1nc2ccc(N=Cc3ccc(Br)cc3)cc2s1	1	-2
COc1ccc(OC)c(CN2CCc3nc(N4CCCC4)ncc3C2)c1	7	0
CN(C)c1ccc(CC2C(=O)Nc3ccccc32)cc1 (stereo unspecified)	6	.
CCOc1ccc(N2CCN(C(=O)c3cccc(F)c3)C(C)C2=O)cc1 (stereo unspecified)	0	-3
COc1cccc(-c2noc(C3CCCN3C(=O)NCc3ccc(C)cc3)n2)c1 (stereo unspecified)	1	19
COc1ccc(-c2ccccc2)cc1NCc1cc(OC)c(O)c([N+](=O)[O-])c1	3	66*
CC(C)Oc1ccc(NC(=O)c2ccccc2Br)cc1	-5	-11
CC1c2cccn2CCN1C(=O)Nc1ccc(F)cc1F (stereo unspecified)	-12	10
Cc1ccc(C(=O)Nc2ccc(N3CCCC3)cc2)cc1Cl	-3	100*
OC(COCCC12CC3CC(CC(C3)C1)C2)CN1CCN(c2ccccc2)CC1 (stereo unspecified)	0	55*
Cn1c(N2CCCC(C(=O)N3CCN(c4cccc(Cl)c4)CC3)C2)cc(=O)n(C)c1=O (stereo unspecified)	1	38
O=C1C2CCCN2C(c2cccc(Cl)c2)N1c1ccc(F)cc1 (stereo unspecified)	-3	-2
